TDP1 cell CPT – growth inhibition of DT40 Tdp1-/-;hTDP1 cells with camptothecin (screen for TDP1 inhibitors); Potency, µM (doses to about 46.2 µM), actives largely listed as inhibitors; chicken DT40 Tdp1-/-;hTDP1 cells + 20 nM CPT, ATP luminescence, 48 h; hit rate 12% among 420,000; also: nearly all actives have a fitted effect of over 55% in size
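Chicken DT40 Tdp1-/- cells complemented with human TDP1, 400 cells/well, exposed to compounds plus 20 nM camptothecin for at least 48 h at 37 C; viability read as ATP content by CellTiter-Glo luminescence.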
TDP1 cell noCPT – qHTS for Inhibitors of human tyrosyl-DNA phosphodiesterase 1 (TDP1): qHTS in cells in absence of CPT. DT40 Tdp1-/- hTDP1 cells, no CPT, ATP luminescence, 48 h. Potency, µM (doses to about 46.2 µM), actives largely listed as inhibitors. hit rate 15% among 420,000. AID 686978, 2013; also: nearly all actives have a fitted effect of over 55% in size
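Seeded 400 DT40-hTDP1 cells/well (vehicle DMSO, no 20 nM CPT); pinned compounds; ≥48 hr at 37 °C; CellTiter-Glo luminescence as viability measure.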
IL1B secr inh – inhibitors of inflammasome signaling (IL-1 beta secretion). THP-1 LPS/ATP IL-1B secretion, AlphaLISA, 16 h; stronger effect = lower value. activity change, % at 57.5 µM. hit rate 4.7% among 360,000; in the data active = activity change below about -50%; inconclusive = mostly about -30% to -49%
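THP-1 cells pretreated 1 hr with compounds (up to 57.5 uM final), then stimulated with LPS (250 ng/mL final) plus ATP (1.25 mM final); secreted IL-1B measured by AlphaLISA after 16 hr, decreased signal indicating inhibition.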
HT1080-NT tox – kills 2HG-producing HT-1080-NT fibrosarcoma cells; HT-1080-NT fibrosarcoma viability, CellTiter-Glo ATP luminescence, 48 h; Potency, µM (top dose mostly 46.1 µM), hits mostly cytotoxic; hit rate 1.6% among 360,000; AID 686970;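 also: NT is the 2HG producing partner of a matched IDH1 knockdown line; nearly all actives have a fitted effect of over 55% in size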
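Fibrosarcoma NT cells, 750 per well in 5% FBS RPMI, were exposed to compound for 48 hours. Viability: CellTiter-Glo luminescence.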
HT1080 IDH1KD tx – HT-1080 IDH1 knockdown cell toxicity (counter line) | hit rate 2% among 360,000 | HT-1080 IDH1 knockdown viability, ATP luminescence, 48 h | Potency, µM (top dose mostly 46.1 µM), most hits filed as cytotoxic
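Cytotoxicity counter-line: IDH1KD HT-1080, 48 h, CellTiter-Glo. Curves classed by r2, magnitude and activity.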
Of the large screens only hits and unclear results are named; the others gave an inactive call. Compounds with a hit are over-represented: about 19% of the library has one in this group of screens. Unless noted, calls follow the shape of the dose curve; as a rule, active = well fitted curve in the direction sought with a large enough effect; inconclusive = small, poorly fitted or top-dose-only effect, or another doubt; inactive = no such curve, though single readings can be large; an effect the other way counts as inactive or inconclusive.

COc1cc(C(=O)OCC(=O)c2cc(C)n(C)c2C)cc(OC)c1OC	TDP1 cell CPT 25.9µM, TDP1 cell noCPT 16.4µM, HT1080-NT tox inconclusive, HT1080 IDH1KD tx inconclusive
COc1ccccc1OCc1cc(C(=O)N2CCCC(OCc3cccnc3)C2)no1 (stereo not drawn)	TDP1 cell CPT inconclusive, TDP1 cell noCPT inconclusive
CCOC(=O)N1CCN(C(=O)C2CCCN(S(=O)(=O)c3ccc(C)cc3)C2)CC1 (stereo not drawn)	TDP1 cell CPT inconclusive, TDP1 cell noCPT 16µM
CN1C(=O)C(O)(CC(=O)c2cccnc2)c2ccccc21 (stereo not drawn)	TDP1 cell CPT 12µM, TDP1 cell noCPT 10µM
CCc1ccccc1N1CC(c2nc3ccccc3n2CC(C)C)CC1=O (stereo not drawn)	TDP1 cell CPT 14.6µM, TDP1 cell noCPT 20.6µM (no result: IL1B secr inh, HT1080-NT tox, HT1080 IDH1KD tx)
COc1ccc(OC)c(CNC(=O)c2coc(=O)c3ccccc23)c1	TDP1 cell noCPT inconclusive
CCOCCn1c(SCc2ccccc2)nc2c1c(=O)[nH]c(=O)n2C	none
O=C(CSc1ccc2ccccc2n1)N/N=C/c1ccccc1O	TDP1 cell CPT 5.2µM, TDP1 cell noCPT 5.8µM, HT1080-NT tox inconclusive, HT1080 IDH1KD tx inconclusive
O=C1NC(Cc2ccc(O)cc2)c2nc3ccccc3c(=O)n2-c2ncccc21 (stereo not drawn)	TDP1 cell noCPT inconclusive
CCCCCN(C(=O)CCC(=O)OCC(=O)N1CCC(C)CC1)c1c(N)n(CCCC)c(=O)[nH]c1=O	none
CCOc1ccccc1C(=O)N(CN1CCCC1=O)c1ccc(C)c(Cl)c1	TDP1 cell CPT 3.7µM, TDP1 cell noCPT 3.7µM
CN(C)c1ccc(-c2ccnc3c2CC(C)(C(=O)NCC2CCOCC2)O3)cc1 (stereo not drawn)	TDP1 cell CPT 16µM, TDP1 cell noCPT 13µM
CCCCSCCCNC(=O)c1ccc2c(c1)N(CC)C(=O)c1ccccc1S2=O (stereo not drawn)	TDP1 cell CPT 18µM, TDP1 cell noCPT inconclusive
CCn1nc(C)c(NC(=O)c2ccc(Cl)cc2)c1C	none
COc1ccccc1C1C=C(c2ccc(C)cc2)Nc2nnnn21 (stereo not drawn)	TDP1 cell CPT 18µM, TDP1 cell noCPT 21µM, IL1B secr inh inconclusive
Cc1ccc(F)cc1NC(=O)Cn1c(C)cc(C)c(C#N)c1=O	TDP1 cell CPT 20.6µM (no result: IL1B secr inh, HT1080-NT tox, HT1080 IDH1KD tx)
COc1ccc(OC)c(NC(=O)CSc2nnc(Cn3nnc4ccccc43)n2C)c1	none
O=C(Nc1ccc(S(=O)(=O)NCCc2ccccc2)cc1)c1ccco1	TDP1 cell noCPT inconclusive
O=C(c1ccncc1)N1CCC2(CCN(Cc3nccs3)CC2)CC1	none (no result: IL1B secr inh, HT1080-NT tox, HT1080 IDH1KD tx)
C[C@]12CCC(=O)C=C1CC[C@@H]1[C@@H]2[C@@H](O)C[C@@]2(C)[C@H]1CC[C@]2(O)C(=O)COP(=O)(O)O	TDP1 cell noCPT inconclusive (no result: IL1B secr inh, HT1080-NT tox, HT1080 IDH1KD tx)
O=S(=O)(c1ccccc1C(F)(F)F)N1CCN(c2nc(-c3ccccc3)nc3ccccc23)CC1	TDP1 cell CPT inconclusive, TDP1 cell noCPT 12.6µM (no result: IL1B secr inh, HT1080-NT tox, HT1080 IDH1KD tx)
Cc1nc2ccc(NC(=O)c3ccc(Cl)c(NC(=O)c4cccs4)c3)cc2s1	TDP1 cell CPT inconclusive, TDP1 cell noCPT 20.6µM
COc1ccc(Cc2nnc(N/N=C(\C)c3ccccc3)[nH]c2=O)cc1OC	none
CN(Cc1ccccc1)C(=O)c1cccc(NC(=O)Cc2ccc(NC(=O)C3CCN(C(=O)C4CCC4)CC3)cc2)c1	TDP1 cell CPT inconclusive, TDP1 cell noCPT 23µM
COc1ccc(OC)c(C(=O)CC2(O)C(=O)N(Cc3ccccc3C)c3ccccc32)c1 (stereo not drawn)	TDP1 cell CPT 16.4µM, TDP1 cell noCPT 5.8µM (no result: IL1B secr inh, HT1080-NT tox, HT1080 IDH1KD tx)
CC1CCCN(C(=S)Nc2ccc(Nc3ccccc3)cc2)C1 (stereo not drawn)	TDP1 cell CPT 10µM, TDP1 cell noCPT 9.2µM, IL1B secr inh -86
COc1ccc2c(c1)c(C(C)=O)c(C)n2CCc1ccc(OC)c(OC)c1	none
O=C(O)Cc1sc(Nc2ccccc2)nc1-c1cccs1	none
Clc1ccc2nc(CN3CCCCC3)cn2c1	TDP1 cell CPT inconclusive
COc1ccc(C2CC(=O)c3cc(-c4nc(-c5cccc([N+](=O)[O-])c5)cs4)c(=O)n(-c4ccccc4C)c3C2)cc1 (stereo not drawn)	none (no result: IL1B secr inh, HT1080-NT tox, HT1080 IDH1KD tx)
Cc1ccc(S(=O)(=O)N/N=C/c2c(C)nn(-c3ccccc3)c2C)cc1	none
Cc1cccc(S(=O)(=O)c2cn(C)c3cc(N4CCN(c5ccc(F)cc5)CC4)c(F)cc3c2=O)c1	none (no result: IL1B secr inh, HT1080-NT tox, HT1080 IDH1KD tx)
Fc1ccccc1/C=N/NC(=S)Nc1ccc(Cl)cc1Cl	TDP1 cell CPT 2.31µM, TDP1 cell noCPT 1.84µM, HT1080-NT tox 5.17µM, HT1080 IDH1KD tx 3.26µM
COC(=O)C1=C(C)N(CCc2ccccc2)C(=O)C1(NS(=O)(=O)c1ccc(NC(C)=O)cc1)C(F)(F)F (stereo not drawn)	TDP1 cell noCPT inconclusive, HT1080-NT tox 10µM, HT1080 IDH1KD tx 6.3µM
COc1ccc(CC(=O)Nc2cccc(-c3ccc4nncn4n3)c2)cc1OC	TDP1 cell CPT inconclusive, TDP1 cell noCPT 15µM, HT1080 IDH1KD tx inconclusive
Cc1ccc(SC/C(O)=C(\C#N)c2nc3ccccc3s2)cc1	TDP1 cell CPT inconclusive, TDP1 cell noCPT inconclusive
COc1ccccc1CCNC(=O)C(=O)NCC(c1cccs1)S(=O)(=O)c1ccc(C)cc1 (stereo not drawn)	TDP1 cell CPT 15µM, TDP1 cell noCPT 21µM (no result: IL1B secr inh, HT1080-NT tox, HT1080 IDH1KD tx)
N#Cc1cccc(NC(=O)c2cc(C3CCCCN3S(=O)(=O)c3cccc4cccnc34)on2)c1 (stereo not drawn)	TDP1 cell CPT inconclusive, TDP1 cell noCPT 18µM
CC(=O)N1c2ccc(S(=O)(=O)NCC3CCC(C(=O)NCc4ccccc4)CC3)cc2CC1C (stereo not drawn)	TDP1 cell CPT inconclusive
Cc1cccc(C)c1NC(=O)CN1C(=O)NC(C)(CCc2ccccc2)C1=O (stereo not drawn)	none
COc1ccccc1NC(=O)CSc1nc2nccnc2c(=O)n1CCc1c[nH]c2ccccc12	TDP1 cell CPT 18µM, TDP1 cell noCPT 15µM (no result: IL1B secr inh, HT1080-NT tox, HT1080 IDH1KD tx)
OC(Cc1ccccc1Br)c1ncc(-c2ccc(Cl)cc2)[nH]1 (stereo not drawn)	TDP1 cell CPT inconclusive, TDP1 cell noCPT inconclusive, HT1080-NT tox inconclusive, HT1080 IDH1KD tx 20.6µM
O=C(Nc1cccc(Oc2ccccc2)c1)c1ccc(-n2cncn2)c2ccoc12	TDP1 cell CPT 18µM, TDP1 cell noCPT inconclusive, HT1080 IDH1KD tx inconclusive
COc1cc2c(cc1OC)C(C)N(C(=O)c1cccs1)CC2 (stereo not drawn)	TDP1 cell CPT inconclusive, TDP1 cell noCPT inconclusive
COc1cccc(NC(C(=O)Nc2cccc(C(C)=O)c2)c2ccccc2)c1 (stereo not drawn)	TDP1 cell noCPT inconclusive
CCC(O)CC(C(=O)NNc1ccccc1)C(=O)NNc1ccccc1 (stereo not drawn)	HT1080-NT tox 2.6µM, HT1080 IDH1KD tx 5.8µM
CC(=O)Nc1ccc(S(=O)(=O)Oc2cccc(N3C(=O)C4CC=CCC4C3=O)c2)cc1 (stereo not drawn)	TDP1 cell CPT inconclusive, TDP1 cell noCPT 21µM
CC(=O)c1cccc(Nc2nc(-c3ccccc3Cl)nc3ccccc23)c1	TDP1 cell CPT 14.6µM, TDP1 cell noCPT 10.3µM (no result: IL1B secr inh, HT1080-NT tox, HT1080 IDH1KD tx)
COc1ccc2cc(C(c3nnnn3CC3CCCO3)N3CCOCC3)c(=O)[nH]c2c1 (stereo not drawn)	none
